# Results with a measured potency or affinity are listed apart. Active and inactive are the calls of the source. No rule for the calls is given here.
# Assay: A549 cell cytotoxicity, dose response, cytotoxicity control, plate reader, cherry-pick, antagonist series (AID 743412)
# Conditions: series mostly up to 26 µM
row,SMILES,outcome
1,CC(C)(C)NC(=O)c1cccc(NC(=O)c2ccc3c(c2)C(=O)N(C(C)(C)C)C3=O)c1,inactive
2,Cc1noc(C)c1S(=O)(=O)Nc1cccc2c1O[C@H](CN(C)C(=O)Nc1ccc(F)cc1)[C@H](C)CN([C@H](C)CO)C2=O,inactive
3,COc1ccc2c3c([nH]c2c1)[C@H](CO)N(C(C)=O)CC31CCN(C(=O)CN2CCOCC2)CC1,inactive
4,O=C(CC1CS(=O)(=O)CC1CC(=O)Nc1ccc2c(c1)OCCO2)Nc1ccc2c(c1)OCCO2 (stereo unspecified),inactive
5,C[C@H](CO)N1C[C@H](C)[C@H](CN(C)C(=O)Nc2ccc(F)cc2)OCCCC[C@H](C)Oc2ccc(NC(=O)NC3CCCCC3)cc2C1=O,inactive
6,CCc1nnc(NC(=O)CSc2nnc3ncccn23)s1,inactive
7,O=C(Nc1cccnc1)c1cc(-c2ccc3c(c2)OCO3)on1,inactive
8,Cc1ccc(-c2nc(-c3ccncc3)no2)c(Cl)c1,inactive
9,CSc1nc2ccc(NC(=O)c3ccccn3)cc2s1,inactive
10,COCCn1c(C)cc(C(=O)CSc2nnnn2C2CCCC2)c1C,inactive
11,C=CCNc1nc(-c2cc3ccccc3o2)cs1,inactive
12,CCn1c(C)cc(C(=O)CN2C(=O)c3ccccc3S2(=O)=O)c1C,inactive
13,CCOC(=O)C1=CCN(S(=O)(=O)c2ccccc2C)C1c1cccc(C)c1 (stereo unspecified),inactive
14,Cc1ccccc1S(=O)(=O)N1[C@H](C#N)[C@H](c2ccc(C#CC3CCCCC3)cc2)[C@H]1CO,inactive
15,COc1ccc(S(=O)(=O)N2CCN(C(=O)c3ccc(C)o3)CC2)cc1,inactive
16,Clc1ccc(OCc2nc(-c3ccccn3)no2)c(Br)c1,inactive

# From PubChem BioAssay
